SW480 rerep = DNA re-replication induction in SW480 cells; Potency, µM (titrated, usually from 46.1 µM), for inactives: at the highest dose re-replication activation, usual class: activators; hit rate 1.8% among 340,000; AID 624297; SW480 DNA re-replication, Hoechst DNA content imaging, 48 h; note: % of control where 0% means no effect; nearly all actives have a fitted effect of over 55% in size
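Readout is total intensity of Hoechst-stained nuclei, excited at 405 nm and collected at 500-530 nm. Compound treatment lasted 48 hr at 37 C in 5% CO2 before staining.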
KB-3-1 cytotox = kills parental KB-3-1 adenocarcinoma cells; KB-3-1 viability, CellTiter-Glo ATP luminescence, 72 h; Potency, µM (titrated, usually from 46.1 µM), hits mostly cytotoxic; hit rate 1.4% among 400,000; note: % is set by controls: 0 for no effect and ±100 for the full control effect; nearly all actives have a fitted effect of over 60% in size
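Parental KB-3-1 viability, qHTS format: 72 h compound exposure, 37 °C; CellTiter-Glo; media-only wells and DMSO plates as controls; concentration-effect fits on corrected data.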
RGS4 inhibitor = blocks human RGS4-accelerated GTP hydrolysis. P49798. Potency, µM (highest dose often 114 µM), for inactives: at the highest dose activity change, negative = inhibition, most hits filed as inhibitors. hit rate 0.039% among 390,000. Transcreener GDP fluorescence polarization, RGS4-accelerated GTP hydrolysis; note: % is set by controls: 0 for no effect and ±100 for the full control effect; nearly all actives have a fitted effect of over 75% in size
Target sequence (P49798 whole entry, looked up): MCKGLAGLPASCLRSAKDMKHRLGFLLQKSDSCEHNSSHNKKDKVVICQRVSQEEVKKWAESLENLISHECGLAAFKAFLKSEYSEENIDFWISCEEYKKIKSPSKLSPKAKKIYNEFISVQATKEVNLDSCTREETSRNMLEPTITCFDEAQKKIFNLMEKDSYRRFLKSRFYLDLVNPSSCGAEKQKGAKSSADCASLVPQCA
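MLSMR compounds (23 nl, pin-transferred) preincubated 10 min at room temperature with a 500nM (2x) first reagent, then RGS4 at 900nM (2x) plus Transcreener GDP mix added; fluorescence polarization (620/688 nm) read before and after 90 min at 30 °C.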
MCF10A rereplic = DNA re-replication induction in MCF 10a cells; MCF 10A DNA re-replication, Hoechst nuclear intensity, 48 h; Potency, µM (series often up to 46.1 µM), without a hit: at the top dose activity, positive = re-replication, actives largely listed as activators; hit rate 2.9% among 350,000; note: % of control where 0% means no effect; nearly all actives have a fitted effect of over 50% in size
KB-V1 cytotox = KB-V1 MDR subline cytotoxicity; KB-V1 MDR cells viability, CellTiter-Glo, 72 h; Potency, µM (highest dose often 46.1 µM), most hits filed as cytotoxic; hit rate 3.4% among 400,000; note: % is set by controls: 0 for no effect and ±100 for the full control effect; nearly all actives have a fitted effect of over 60% in size
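Cytotoxicity via CellTiter-Glo luminescence after 72 h compound exposure at 37 degrees C. Cells: drug-selected KB-V1 line, DMEM phenol-red free plus 10% FBS. Compounds tested at multiple concentrations; normalized data fitted to concentration-effect curves.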
TSG101-PTAP inh = blocks PTAP/TSG101 interaction to inhibit HIV-1 budding. Fluorescence polarization, FITC-PTAP peptide / Tsg101 binding. Potency, µM (titrated, usually from 115 µM), for inactives: at the highest dose activity change, negative = inhibition, actives largely listed as inhibitors. 340,000 tested, under 10 active; active = well fitted inhibition curve with a large enough effect in the main read-out, with a control signal flat, not every such curve was filed as active; inconclusive = small, poorly fitted or top-dose-only effect, or effect the other way, or a change in a side signal; inactive = no such curve, though single readings can be large or run the other way; note: % of control where 0% means no effect
Target sequence (Q99816 whole entry, looked up): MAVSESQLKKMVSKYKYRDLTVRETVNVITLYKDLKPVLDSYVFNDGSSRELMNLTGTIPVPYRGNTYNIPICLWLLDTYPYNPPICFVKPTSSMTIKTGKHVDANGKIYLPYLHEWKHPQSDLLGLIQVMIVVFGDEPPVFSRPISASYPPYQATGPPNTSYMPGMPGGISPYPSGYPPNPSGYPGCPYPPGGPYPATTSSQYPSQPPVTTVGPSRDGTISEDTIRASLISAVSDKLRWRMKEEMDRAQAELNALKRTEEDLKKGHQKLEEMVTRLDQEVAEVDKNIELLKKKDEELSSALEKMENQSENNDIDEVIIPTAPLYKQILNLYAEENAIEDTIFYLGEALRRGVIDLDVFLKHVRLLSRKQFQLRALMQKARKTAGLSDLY
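Fluorescence anisotropy tracks displacement of a FITC-tagged PTAP peptide (50 nM) from the Tsg101 binding domain (10 uM), following a 20 min room-temperature incubation at pH 7.5.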
* hit, by the source's call; [ ] = dose if it differs, or a comment. This is a sample that favours compounds with a hit; in the whole collection about 6.6% have one here. Unless noted, calls come from the whole dose curve; as a rule, active = well fitted curve in the direction sought with a large enough effect; inconclusive = small, poorly fitted or top-dose-only effect, or another doubt; inactive = no such curve, though single readings can be large; an effect the other way counts as inactive or inconclusive. Potency is the fitted concentration of half-maximal effect.

Results for COc1ccc(N/C=C/C(=O)c2cc(OC)c(OC)c(OC)c2)cc1 ?
SW480 rerep: 5.8µM*; KB-3-1 cytotox: 3.7µM*; RGS4 inhibitor: 9%; MCF10A rereplic: 5.2µM*; KB-V1 cytotox: inconclusive; TSG101-PTAP inh: -2%

Results for COc1ccc(C(=O)Nc2ccc(S(=O)(=O)Nc3nccnc3OC)cc2)cc1 ?
SW480 rerep: 18%; KB-3-1 cytotox: inconclusive; RGS4 inhibitor: -49%; MCF10A rereplic: 7%; KB-V1 cytotox: 18µM*; TSG101-PTAP inh: -6%

How did CN(C(=O)Cn1nc(Cc2cccnc2)c2ccccc2c1=O)c1cccc(C(F)(F)F)c1 do in these assays?
RGS4 inhibitor: -22%

Results for COc1ccc(OC)c(NC(=O)c2nc(S(=O)(=O)Cc3ccccc3)ncc2Cl)c1 ?
SW480 rerep: inconclusive; KB-3-1 cytotox: 4.1µM*; RGS4 inhibitor: -37%; MCF10A rereplic: 1.6µM*; KB-V1 cytotox: inconclusive; TSG101-PTAP inh: 1%

Results for O=C(/C=C/c1ccco1)N1CCN(S(=O)(=O)c2cccc([N+](=O)[O-])c2)CC1 ?
SW480 rerep: -2%; KB-3-1 cytotox: inactive; RGS4 inhibitor: -30%; MCF10A rereplic: 2%; KB-V1 cytotox: 23µM*; TSG101-PTAP inh: -4%

How did COc1ccc(N(CC(=O)NC2CCCCC2)S(=O)(=O)c2cccs2)cc1 do in these assays?
SW480 rerep: -27%; KB-3-1 cytotox: inactive; RGS4 inhibitor: -9%; MCF10A rereplic: 12%; KB-V1 cytotox: inactive; TSG101-PTAP inh: -6%

How did CC(C)C(=O)NC1CC(=O)N(c2ccc3c(c2)OCCO3)C1 (stereo not given) do in these assays?
RGS4 inhibitor: -29%

Results for COc1cccc(CNC(=O)c2ccc(NC(=O)N3CCCCc4ccccc43)cc2)c1 ?
KB-3-1 cytotox: inactive; RGS4 inhibitor: 12%; KB-V1 cytotox: inactive

Results for c1ccc(-c2cc3c(N4CCCC4)ncnc3s2)cc1 ?
SW480 rerep: -3%; KB-3-1 cytotox: inactive; RGS4 inhibitor: 5%; MCF10A rereplic: 11%; KB-V1 cytotox: inconclusive; TSG101-PTAP inh: -3%

How did Cc1ccc(C(=O)Sc2cccccc2=O)cc1 do in these assays?
SW480 rerep: inconclusive; KB-3-1 cytotox: inconclusive; RGS4 inhibitor: -98%; MCF10A rereplic: 2.1µM*; KB-V1 cytotox: 2.6µM*; TSG101-PTAP inh: 0%

Results for O=C1OCCN1C(=O)[C@H]1[C@H](c2ccccc2)C(c2ccc(F)cc2)=NN1c1ccc(Br)cc1 ?
SW480 rerep: 23µM*; KB-3-1 cytotox: inactive; RGS4 inhibitor: 5%; MCF10A rereplic: 9.2µM*; KB-V1 cytotox: inactive; TSG101-PTAP inh: 2%

How did COc1cccc(-n2nnc3c(=O)n(Cc4ccc(C)cc4)cnc32)c1 do in these assays?
SW480 rerep: 0%; KB-3-1 cytotox: inactive; RGS4 inhibitor: 20%; MCF10A rereplic: 14%; KB-V1 cytotox: inconclusive; TSG101-PTAP inh: -5%

What do the screens show for `CCOC(=O)c1ccc(NC(=O)CCCc2nc(-c3ccccc3Cl)no2)cc1`?
KB-3-1 cytotox: inactive; RGS4 inhibitor: -17%; KB-V1 cytotox: inactive

What do the screens show for `CCOC(=O)c1cc(-c2ccc(C)cc2)n(CC(=O)Nc2ccccc2F)c1C`?
KB-3-1 cytotox: inactive; RGS4 inhibitor: -24%; KB-V1 cytotox: inconclusive

Results for CCOc1ccc(-c2cc3c(=O)n(CC(=O)Nc4cc(F)ccc4C)ccn3n2)cc1 ?
KB-3-1 cytotox: inactive; RGS4 inhibitor: -13%; KB-V1 cytotox: inactive

Results for N#Cc1cc(C(=O)c2cc(Cl)ccc2O)cn(-c2ccccc2)c1=O ?
SW480 rerep: 0%; KB-3-1 cytotox: inactive; RGS4 inhibitor: -4%; MCF10A rereplic: 1%; KB-V1 cytotox: inactive; TSG101-PTAP inh: 0%

What do the screens show for `Cc1cc(C(=O)CN2C(=O)C(=O)N(CC(C)C)C2=O)c(C)n1C1CC1`?
SW480 rerep: inconclusive; KB-3-1 cytotox: inactive; RGS4 inhibitor: -16%; MCF10A rereplic: 13%; KB-V1 cytotox: 18µM*; TSG101-PTAP inh: -2%

Results for CCn1cc(C(=O)NCc2ccc(Cl)cc2)c(=O)c2cc(S(=O)(=O)N(C)C3CCCCC3)ccc21 ?
KB-3-1 cytotox: inactive; RGS4 inhibitor: 4%; KB-V1 cytotox: inactive

Results for COc1ccc(C(=O)Nc2ccc3oc(-c4cccnc4)nc3c2)cc1OC ?
SW480 rerep: -10%; KB-3-1 cytotox: inactive; RGS4 inhibitor: -17%; MCF10A rereplic: -2%; KB-V1 cytotox: inconclusive; TSG101-PTAP inh: -1%

What do the screens show for `O=C(C1CCN(S(=O)(=O)c2ccc(Cl)s2)CC1)N1CCN(c2ccccc2)CC1`?
SW480 rerep: -5%; KB-3-1 cytotox: inactive; RGS4 inhibitor: 18%; MCF10A rereplic: 19%; KB-V1 cytotox: 18µM*; TSG101-PTAP inh: 0%

Results for O=C(COC(=O)c1ccc(S(=O)(=O)N2CCCC2)cc1)Nc1cccnc1Cl ?
SW480 rerep: 9%; KB-3-1 cytotox: inactive; RGS4 inhibitor: -29%; MCF10A rereplic: -14%; KB-V1 cytotox: inactive; TSG101-PTAP inh: 0%

How did O=C(NC1CCCC1)C1C(c2ccc(C(F)(F)F)cc2)=Nc2ccccc2N1C(=O)c1cc2ccccc2[nH]1 (stereo not given) do in these assays?
KB-3-1 cytotox: inconclusive; KB-V1 cytotox: 13µM*

What do the screens show for `CCCN1C(=O)c2ccccc2NC1c1ccc(OC)c(COc2cccc(OC)c2)c1` (stereo not given)?
KB-3-1 cytotox: inconclusive; RGS4 inhibitor: 1%; KB-V1 cytotox: inactive

Results for Cn1c(O)c(N=NC(N)=S)c2ccccc21 ?
SW480 rerep: -5%; MCF10A rereplic: 14%

How did Cc1ccc(C)c(C(=O)CSc2nc3cc(C(=O)NC4CCCC4)ccc3c(=O)n2CC2CCCO2)c1 (stereo not given) do in these assays?
KB-3-1 cytotox: inconclusive; RGS4 inhibitor: -30%; KB-V1 cytotox: inconclusive

What do the screens show for `O=C(N/N=C/c1ccc(O)cc1)Nc1cccc2nsnc12`?
SW480 rerep: 15µM*; KB-3-1 cytotox: inconclusive; RGS4 inhibitor: -24%; MCF10A rereplic: inconclusive; KB-V1 cytotox: inactive; TSG101-PTAP inh: -2%

What do the screens show for `Cc1cccc(NC(=S)NCCc2ccccc2)n1`?
SW480 rerep: inconclusive; KB-3-1 cytotox: inactive; RGS4 inhibitor: -19%; MCF10A rereplic: -2%[9.22 µM]; KB-V1 cytotox: inconclusive; TSG101-PTAP inh: 1%

How did CCc1ccc(C2CC(=O)c3c([nH]c(C(=O)OCCOc4ccccc4)c3C)C2)cc1 (stereo not given) do in these assays?
RGS4 inhibitor: 11%

What do the screens show for `COc1ccc(-n2nnnc2-c2cccc(OC)c2)cc1`?
SW480 rerep: 3.3µM*; KB-3-1 cytotox: 1µM*; RGS4 inhibitor: 5%; MCF10A rereplic: 4.1µM*; KB-V1 cytotox: 1.2µM*; TSG101-PTAP inh: -5%
